In PubChem BioAssay (NCI):
Several values for one entry are separate records, joined by “and”; a condition that tells them apart may be missing. Equal entries are not always repeated. Compounds without any hit were thinned out: in the full panel of roughly 83,000, 20% have a hit.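 A percent growth of 40 corresponds to 60% growth inhibition; 0 means no net growth; -100 means all cells died. Active threshold: below 10.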 Activity calls are given as the source filed them.

Tested on: MDA-MB-468 breast
Assay: NCI-60 one-dose screen, 48 h (100 = growth as untreated, 0 = no growth, -100 = all killed)
Settings: 10 µM unless noted

COc1cc(OC)cc(N2CCN(C(=O)Nc3nc4cc(F)ccc4nc3OC)CC2)c1 was tested. Which growth did it give?
Its growth is -5.78% (active).

For CN1C(=O)C2(Nc3cc(Cl)ccc3S2)c2cc(Cl)ccc21 (stereo not given), which growth is on record?
Its growth is 106% (inactive).

O=S(=O)(O)c1ccc2cc(O)ccc2c1 was tested. Which growth did it give?
Its growth is 101% (inactive).

How did the growth turn out when CCN(C(=O)CCl)C(C)(C)C(SSSC(c1ccc(Cl)cc1)C(C)(C)N(CC)C(=O)CCl)c1ccc(Cl)cc1 (stereo not given) was run?
The growth was 5.76% (active).

How did the growth turn out when CCOC(=O)C(=Cc1ccc(C#N)cc1)C(=O)OCC was run?
Its growth is 15.6% (inactive).

O=C1OC(c2ccc(-c3ccccc3)cc2)=C/C1=C/c1c2ccccc2cc2ccccc12 was tested. Which growth did it give?
The growth was 90.2% (inactive).

How did the growth turn out when Cc1ccc(S(=O)(=O)n2cc(-c3csc(-c4cn(C)c5ncccc45)n3)c3ccccc32)cc1 was run?
Its growth is 38.6% (inactive).

With O=C(O)CCC(=O)OC(C1CO1)C(OC(=O)CCC(=O)O)C1CO1 (stereo not given) as the compound, how does the growth read?
Its growth is 99% (inactive).

Which growth does the source give for c1ccc2c(c1)[nH]c1c2cc[n+]2cc3c(cc12)CCCC3 here?
Its growth is -14.5% (active).

With CCn1c(-c2nonc2N)nc2c(C#CC(C)(C)O)ncc(OC[C@H]3CCCNC3)c21 as the compound, how does the growth read?
Its growth is 31.5% (inactive).

Which growth does the source give for COc1cc(NCCCN)c2ncccc2c1 here?
Its growth is 76% (inactive).

For O=C(NCCCNC(=O)OCc1ccc2c(Br)cc(Br)c(O)c2n1)OCc1ccc2c(Br)cc(Br)c(O)c2n1, which growth is on record?
The growth was -72% (active).

CCN(CC)CCCNc1ccc(C)c2sc3ccccc3c(=O)c12 was tested. Which growth did it give?
Its growth is -34.8% (active).

With CS(=O)CC(=N\O)/C(CS(C)=O)=N\O (stereo not given) as the compound, how does the growth read?
The growth was 104% (inactive).

Which growth does the source give for O=C1C(Cl)=C(Oc2ccccc2)C(=O)c2ccccc21 here?
The growth was 13% (inactive).

How did the growth turn out when c1ccc(Cc2nn3cc(-c4ccccc4)nc3s2)cc1 was run?
The growth was 101% (inactive).

Which growth does the source give for CC(C)[C@@H]1NC(=O)[C@]2(C)CSC(=N2)c2ccnc(c2)CNC(=O)C[C@@H](/C=C/CCS)OC1=O here?
Its growth is 42.7% (inactive).

Which growth does the source give for COc1cc(/C=N\NC(=O)CN2CCN(c3cc4c(cc3F)c(=O)c(C(=O)N/N=C/c3ccc(O)c(OC)c3)cn4C3CC3)CC2)ccc1O here?
The growth was -37.8% (active).

Which growth does the source give for O=C1Nc2ccccc2/C1=C\c1nc(-c2ccccc2F)n2ccccc12 here?
The growth was 8.76% (active).

How did the growth turn out when COc1cccc(NC(=O)Cn2cc3c(=O)oc4ccccc4c3n2)c1 was run?
The growth was 101% (inactive).

How did the growth turn out when COc1ccc(C(=S)N2CCN(c3ccc(Cl)cc3)CC2)cc1 was run?
Its growth is 102% (inactive).

How did the growth turn out when N=C(N)c1ccc(-c2ccc(-c3cncc4ccccc34)s2)s1 was run?
Its growth is -72% (active).

For CCCCc1nc2c(N)nc3ccccc3c2n1Cc1cccc(CN)c1, which growth is on record?
Its growth is 27.3% (inactive).

COc1ccc(N2CCN(CC(=O)N3CCN(c4nnc(-c5ccccc5)c(-c5ccccc5)n4)CC3)CC2)cc1 was tested. Which growth did it give?
The growth was 50.6% (inactive).

With COc1cc2cc(Oc3ccc(NC(=O)c4cc(C(F)(F)F)cc(C(F)(F)F)c4)cc3)c(C)nc2cc1OC as the compound, how does the growth read?
Its growth is 22.8% (inactive).

With CC1=NN(c2cccc(Cl)c2)C(=O)/C1=C\c1cn(CC(O)CN2CCCCC2)c2ccccc12 (stereo not given) as the compound, how does the growth read?
Its growth is 23.7% (inactive).

With CCN(CC)CCNC(=O)c1ccc(NCN2C(=O)NC(c3ccccc3)(c3ccccc3)C2=O)cc1 as the compound, how does the growth read?
The growth was 101% (inactive) and 111% (inactive).

For COc1cc(/C=N/n2c(CN3CCOCC3)nc3ccccc3c2=O)cc(OC)c1OC, which growth is on record?
Its growth is 109% (inactive).

Which growth does the source give for CCCCNCCCCCNc1cc(OC)cc2cccnc12 here?
The growth was 68.8% (inactive).

With CC12CCC(C(=O)CC1=O)C2(C)C (stereo not given) as the compound, how does the growth read?
Its growth is 99.3% (inactive).

S=C=Nc1ccc(N2CCOCC2)cc1 was tested. Which growth did it give?
The growth was 87% (inactive).

With COc1cc(-c2nc(-c3nc4ccccc4[nH]3)cc3c2[nH]c2ccccc23)cc(OC)c1OC as the compound, how does the growth read?
Its growth is 42.1% (inactive).

With O=C1CC(=NCC(=O)n2c(-c3ccccc3)nc3ccccc32)NN1 as the compound, how does the growth read?
The growth was 94% (inactive).

Which growth does the source give for CCCCCCCC/C=C\CCCCCCCCOc1cccc(CC(=O)NCC[N+]2(C)CCOCC2)c1 here?
The growth was 86% (inactive).

For Cc1cccc(CO)c1, which growth is on record?
Its growth is 107% (inactive).

Cc1nn(-c2ccccc2)c2nc(Cl)c(/C=C/C(=O)c3ccccc3)c(-c3ccccc3)c12 was tested. Which growth did it give?
Its growth is 105% (inactive).

For CNC(=O)c1nn(C)c2c1C(C)(C)Cc1cnc(Nc3ccc(N4CCN(C)CC4)cc3)nc1-2, which growth is on record?
Its growth is -13.4% (active).

With CN1CCN(c2ccc(/C=N/Nc3nc4ccccc4c(=O)n3-c3ccccc3)cc2)CC1 as the compound, how does the growth read?
Its growth is 90.8% (inactive).

How did the growth turn out when CC1O[C@@H](OC2[C@H](OC(=O)/C=C/c3ccc(O)c(O)c3)C(COC3O[C@H](C)C(O)C(O)[C@@H]3O)O[C@@H](OCCc3ccc(O)c(O)c3)[C@H]2O)[C@@H](O)C(O)[C@H]1O (stereo not given in full) was run?
The growth was 106% (inactive).

Nc1ccc(-c2ccncc2)cc1NC(=O)N1CCCC1 was tested. Which growth did it give?
The growth was 94.2% (inactive).
